# In PubChem BioAssay (EPA / NIEHS):
# Records with an inconclusive call do not appear. Calls of active or inactive are those of the source. The calls were made as follows, unless noted: active = hit-call score of the fitted dose curve at least 0.9, where 1 is the maximum; inconclusive = response in the unintended direction; inactive = score below 0.9.
# Columns and labels:
# [1] = read-out: Thyroid Hormone Responsive (THRSP), THRSP (gene 7069); test: LTEA_HepaRG_THRSP: Life Technologies and Expression Analysis (LTEA) Assay for Thyroid Hormone Responsive (THRSP) using HepaRG (AID 2283536; active = hit-call score of the fitted dose curve at least 0.9, where 1 is the maximum; inactive = score below 0.9); settings: mRNA level, 48 h; actives raise or lower the signal
# In short: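 mRNA induction or loss relative to 0.5% DMSO vehicle was fitted bidirectionally across an eight-point curve whose highest exposure was 100 uM. Human HepaRG liver cells received chemicals in duplicate over 48 h before RNA extraction.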
# [2] = read-out: Cellular tumor antigen p53 (Homo sapiens) (UniProt P04637); test: LTEA_HepaRG_TP53: Life Technologies and Expression Analysis (LTEA) Assay for Tumor Protein P53 (TP53) using HepaRG (AID 2283537; active = hit-call score of the fitted dose curve at least 0.9, where 1 is the maximum; inactive = score below 0.9); settings: mRNA level, 48 h; actives raise or lower the signal
# In short: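 HepaRG, 48 h exposure, top 100 uM, half-log 8-point, 0.5% DMSO vehicle, duplicates. Read: TP53 mRNA by TaqMan qRT-PCR, normalised to ACTB/GAPDH/POLR2A; bidirectional fit vs DMSO.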
# [3] = read-out: UDP glucuronosyltransferase (UGT1A1), UGT1A1 (gene 54658); test: LTEA_HepaRG_UGT1A1: Life Technologies and Expression Analysis (LTEA) Assay for UDP glucuronosyltransferase (UGT1A1) using HepaRG (AID 2283538; active = hit-call score of the fitted dose curve at least 0.9, where 1 is the maximum; inactive = score below 0.9); settings: mRNA level, 48 h; actives raise or lower the signal
# In short: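 Readout is UGT1A1 transcript level by qRT-PCR, normalized to three housekeeping genes, after 48 h chemical treatment of HepaRG cells. Concentrations ran from 100 uM down in half-log steps with 0.5% DMSO, and gain or loss relative to DMSO was fitted.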
# [4] = read-out: UDP glucuronosyltransferase (UGT1A6), UGT1A6 (gene 54578); test: LTEA_HepaRG_UGT1A6: Life Technologies and Expression Analysis (LTEA) Assay for UDP glucuronosyltransferase (UGT1A6) using HepaRG (AID 2283539; active = hit-call score of the fitted dose curve at least 0.9, where 1 is the maximum; inactive = score below 0.9); settings: mRNA level, 48 h; actives raise or lower the signal
# In short: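 HepaRG, 48 h post-plating switch to serum-free induction medium; chemical 48 h, 100 uM top, half-log x8, duplicate, 0.5% DMSO. Phenobarbital 1mM induction control. UGT1A6 mRNA by TaqMan qRT-PCR; gain/loss fit vs DMSO.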
# [5] = read-out: X-box binding protein 1 (XBP1), XBP1 (gene 7494); test: LTEA_HepaRG_XBP1: Life Technologies and Expression Analysis (LTEA) Assay for X-box binding protein 1 (XBP1) using HepaRG (AID 2283540; active = hit-call score of the fitted dose curve at least 0.9, where 1 is the maximum; inactive = score below 0.9); settings: mRNA level, 48 h; actives raise or lower the signal
# In short: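 Transcript levels of XBP1, measured by qRT-PCR and normalised to three housekeeping genes, were fitted bidirectionally relative to 0.5% DMSO controls. Human HepaRG cells received eight-point half-log dilutions from 100 uM for 48 h.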
# [6] = LTEA_HepaRG_LDH_cytotoxicity: Cytotoxicity Assessment in the Life Technologies and Expression Analysis (LTEA) Assay (AID 2283563)
# In short: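 Cells were thawed and plated for 48 h. Medium was then replaced with serum-free induction medium. Chemicals (8 half-log points, maximum 100 uM, 0.5% DMSO) were added in duplicate for 48 h, after which spent medium was assayed for LDH.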
# [7] = molecular target: Cellular tumor antigen p53 (Homo sapiens) (UniProt P04637); test: TOX21_p53_BLA_p2_ratio: Tox21 HCT-116 p53 Agonism Beta-lactamase Assay, Ratio, Phase 2 (AID 2283592)
# Cellular tumor antigen p53 (Homo sapiens), sequence (P04637 whole entry, looked up): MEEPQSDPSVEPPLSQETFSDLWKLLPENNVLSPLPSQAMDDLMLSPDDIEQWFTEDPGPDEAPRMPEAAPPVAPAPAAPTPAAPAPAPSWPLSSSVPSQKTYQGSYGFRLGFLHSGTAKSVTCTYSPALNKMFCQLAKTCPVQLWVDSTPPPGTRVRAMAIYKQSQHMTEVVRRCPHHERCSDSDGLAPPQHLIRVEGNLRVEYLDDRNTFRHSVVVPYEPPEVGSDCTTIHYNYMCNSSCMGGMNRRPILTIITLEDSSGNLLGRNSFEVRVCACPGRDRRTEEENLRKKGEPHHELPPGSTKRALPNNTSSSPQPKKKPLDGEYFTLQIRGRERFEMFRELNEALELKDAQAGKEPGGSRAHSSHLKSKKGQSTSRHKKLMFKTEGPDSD
# In short: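 HCT116 p53-bla; 4000 cells/well; 5 h pre-incubation; cpd in DMSO, 217-fold dilution; 16 h 37C/5% CO2; CCF4-AM 2 h RT; Ex 405, Em 460/530 ratio; DMSO = baseline; positive fitting direction.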
# [8] = TOX21_p53_BLA_p3_viability: Viability Assessment in the Tox21 HCT-116 p53 Agonism Beta-lactamase Assay, Phase 3 (AID 2283593);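 also: cells exposed to compound for 16 h before reading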
# In short: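 Cellular ATP was quantified by CellTiter-Glo luminescence, read after 30 min at room temperature. Beforehand, HCT116 cells (4000/well) received compound 5 h post-seeding, 217-fold diluted from DMSO, then incubated 16 h at 37C.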
# [9] = molecular target: Cellular tumor antigen p53 (Homo sapiens) (UniProt P04637); test: TOX21_p53_BLA_p5_ratio: Tox21 HCT-116 p53 Agonism Beta-lactamase Assay, Ratio, Phase 5 (AID 2283599)
# In short: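 Beta-lactamase reporter ratio (blue 460 nm over green 530 nm, 405 nm excitation) after 2 h CCF4-AM loading, in HCT-116 cells exposed 16 h at 37 C to compounds pinned at 217-fold dilution. Increases relative to DMSO baseline scored.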
# [10] = molecular target: Cellular tumor antigen p53 (Homo sapiens) (UniProt P04637); test: TOX21_p53_BLA_p4_ratio: Tox21 HCT-116 p53 Agonism Beta-lactamase Assay, Ratio, Phase 4 (AID 2283601)
# In short: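 Signal is the blue/green (460nm/530nm) ratio of cleaved versus uncleaved CCF4-AM substrate, read after 2 h substrate loading. Cells were HCT116 carrying the p53-responsive beta-lactamase reporter, dosed 16 h at 37C, 5% CO2; CellTiter-Glo measured in parallel.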
# [11] = Tanguay_ZF_120hpf_MORT_legacy: (Legacy) Oregon State University Tanguay Lab 120 Hour Post-fertilization zebrafish Assay for Mortality (AID 2283633);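 as to AC50: fitted as increase in binary mortality versus DMSO negative control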
# In short: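 5D WT zebrafish, chorion removed 4 hpf; 1 embryo/well from 6 hpf; static exposure to 120 hpf, 28C, dark, sealed. Final DMSO 0.64%. Readout: binary mortality, brightfield, 24 + 120 hpf; DMSO as negative control.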
# [12] = Tanguay_ZF_120hpf_YSE_legacy: (Legacy) Oregon State University Tanguay Lab 120 Hour Post-fertilization zebrafish Assay for Yolk Sac Edema (AID 2283634)
# In short: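 Dechorionate (pronase, 4 hpf) → place one 6 hpf embryo per well → static compound exposure, sealed and foil-covered, 28C, to 120 hpf → record yolk sac edema as present or absent. Final DMSO 0.64%.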
# [13] = Tanguay_ZF_120hpf_AXIS_legacy: (Legacy) Oregon State University Tanguay Lab 120 Hour Post-fertilization zebrafish Assay for Body Axis Malformation (AID 2283635)
# In short: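 Chorion is removed with pronase at 4 hpf, then single 6 hpf embryos are dosed (final DMSO 0.64%) and held statically at 28C in sealed, foil-covered plates. At 120 hpf body axis malformation is recorded as present or absent.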
# [14] = Tanguay_ZF_120hpf_EYE_legacy: (Legacy) Oregon State University Tanguay Lab 120 Hour Post-fertilization zebrafish Assay for Eye Malformation (AID 2283636)
# In short: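 Read-out is binary presence or absence of eye malformation, scored by brightfield microscopy at 120 hpf. Single larvae were exposed from 6 hpf in embryo medium containing 0.64% DMSO, with DMSO as baseline.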
# [15] = Tanguay_ZF_120hpf_SNOU_legacy: (Legacy) Oregon State University Tanguay Lab 120 Hour Post-fertilization zebrafish Assay for Snout Malformation (AID 2283637)
# In short: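 Snout malformation read as a yes/no call on brightfield images of 120 hpf larvae (Tropical 5D strain). Static exposure began at 6 hpf on dechorionated embryos in 0.64% DMSO, with gain of signal analysed versus DMSO controls.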
# [16] = molecular target: Cellular tumor antigen p53 (Homo sapiens) (UniProt P04637); test: TOX21_p53_BLA_p3_ratio: Tox21 HCT-116 p53 Agonism Beta-lactamase Assay, Ratio, Phase 3 (AID 2283596)
# In short: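 HCT116 p53-bla cells (4000/well) given compound in DMSO (217-fold dilution) after 5 h, incubated 16 h at 37C. CCF4-AM substrate 2 h at room temperature; 460/530 nm emission ratio, gain fitted against DMSO.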
# [17] = TOX21_p53_BLA_p4_viability: Viability Assessment in the Tox21 HCT-116 p53 Agonism Beta-lactamase Assay, Phase 4 (AID 2283597);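 also: hits lower the luminescence signal meaning cytotoxicity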
# In short: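 Cells plated, 5 h pre-incubation; DMSO compounds pinned (217-fold dilution); 16 h, 37C/5% CO2; CCF4-AM 2 h RT; CellTiter-Glo 30 min RT; luminescence read.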
# [18] = TOX21_p53_BLA_p5_viability: Viability Assessment in the Tox21 HCT-116 p53 Agonism Beta-lactamase Assay, Phase 5 (AID 2283600)
# In short: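 4000 cells/well; 5 h pre-incubation; DMSO compounds pin-transferred, 217-fold dilution; 16 h, 37C/5% CO2; CCF4-AM 2 h RT; CellTiter-Glo 30 min RT; luminescence.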
# [19] = TOX21_p53_BLA_p2_viability: Viability Assessment in the Tox21 HCT-116 p53 Agonism Beta-lactamase Assay, Phase 2 (AID 2283591);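 also: compound exposure lasted 16 h at 37 °C; actives lower the ATP signal meaning cytotoxicity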
# In short: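 Cytotoxicity readout: CellTiter-Glo ATP luminescence, 30 min at room temperature, after the beta-lactamase read. Cells were HCT116 exposed 16 h at 37C to compounds pin-transferred at 217-fold dilution from DMSO stocks.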
structure (smiles),measurement,setting,value
CN1COCN(Cc2cnc(Cl)s2)C1=N[N+](=O)[O-],outcome,[1],inactive
same,outcome,[2],inactive
same,outcome,[3],inactive
same,outcome,[4],inactive
same,outcome,[5],inactive
same,outcome,[6],inactive
same,outcome,[7],inactive
same,outcome,[8],inactive
same,outcome,[9],inactive
same,outcome,[10],inactive
same,outcome,[11],inactive
same,outcome,[12],inactive
same,outcome,[13],inactive
same,outcome,[14],inactive
same,outcome,[15],inactive
Cc1nn(-c2cc(NS(C)(=O)=O)c(Cl)cc2Cl)c(=O)n1C(F)F,outcome,[1],inactive
same,outcome,[2],inactive
same,AC50,[3],18.4 µM (active)
same,outcome,[4],inactive
same,outcome,[5],inactive
same,outcome,[6],inactive
same,outcome,[7],inactive
same,outcome,[16],inactive
same,outcome,[17],inactive
same,outcome,[18],inactive
same,outcome,[10],inactive
same,outcome,[11],inactive
same,outcome,[12],inactive
same,outcome,[13],inactive
same,outcome,[14],inactive
same,outcome,[15],inactive
COP(=O)(OC)OC(Br)C(Cl)(Cl)Br (stereo unspecified),outcome,[1],inactive
same,outcome,[3],inactive
same,outcome,[4],inactive
same,outcome,[6],inactive
same,outcome,[11],inactive
same,outcome,[12],inactive
same,outcome,[13],inactive
same,outcome,[14],inactive
same,outcome,[15],inactive
Cc1ccn2nc(S(=O)(=O)Nc3c(F)cccc3F)nc2n1,outcome,[1],inactive
same,outcome,[3],inactive
same,outcome,[4],inactive
same,outcome,[5],inactive
same,outcome,[6],inactive
same,outcome,[11],inactive
same,outcome,[12],inactive
same,outcome,[13],inactive
same,outcome,[14],inactive
same,outcome,[15],inactive
CCCSP(=O)(OCC)SCCC,outcome,[1],inactive
same,AC50,[3],22.8 µM (active)
same,outcome,[4],inactive
same,outcome,[5],inactive
same,outcome,[6],inactive
same,outcome,[12],inactive
same,outcome,[13],inactive
same,outcome,[14],inactive
same,outcome,[15],inactive
CCOP(=S)(OCC)SCCSCC,outcome,[1],inactive
same,outcome,[2],inactive
same,outcome,[3],inactive
same,outcome,[4],inactive
same,outcome,[5],inactive
same,outcome,[19],inactive
same,outcome,[7],inactive
same,outcome,[16],inactive
same,outcome,[17],inactive
same,outcome,[9],inactive
same,outcome,[18],inactive
same,outcome,[10],inactive
same,outcome,[11],inactive
same,outcome,[12],inactive
same,outcome,[13],inactive
same,outcome,[14],inactive
same,outcome,[15],inactive
CCc1cccc(CC)c1N(COC)C(=O)CCl,outcome,[1],inactive
same,AC50,[3],66.5 µM (active)
same,outcome,[4],inactive
same,outcome,[5],inactive
same,outcome,[6],inactive
same,AC50,[11],13.4 µM (active)
same,outcome,[12],inactive
same,outcome,[13],inactive
same,outcome,[14],inactive
same,outcome,[15],inactive
